# Screening results from PubChem.
# Rows were chosen to be rich in hits. Some 4.7% of all compounds tested hit in one or more screens of this group.
# D1 agonist – agonists of human D1 dopamine receptor; P21728; HEK293 T-REx D1 cells, calcium flux, agonist mode; 360,000 tested, 1% active; activation, % at 2 µM; also: 0% is about no effect
#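 Agonism was scored from calcium flux recorded over 180 s (1 read/s) after pintool compound addition, following a 10-cycle baseline. Cells were inducible force-coupled HEK293 TREx D1, plated overnight at 30 C and loaded with no-wash calcium dye.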
# TRHR enhancer – allosteric enhancers of human TRH receptor | TRHR cells, fluo-8 calcium fluorescence, EC20 TRH enhancement | enhancement, % at 2 µM | 360,000 tested, 0.66% active; in the data active = enhancement above about 30%; also: 0% is about no effect
# Target sequence (P34981 whole entry, looked up): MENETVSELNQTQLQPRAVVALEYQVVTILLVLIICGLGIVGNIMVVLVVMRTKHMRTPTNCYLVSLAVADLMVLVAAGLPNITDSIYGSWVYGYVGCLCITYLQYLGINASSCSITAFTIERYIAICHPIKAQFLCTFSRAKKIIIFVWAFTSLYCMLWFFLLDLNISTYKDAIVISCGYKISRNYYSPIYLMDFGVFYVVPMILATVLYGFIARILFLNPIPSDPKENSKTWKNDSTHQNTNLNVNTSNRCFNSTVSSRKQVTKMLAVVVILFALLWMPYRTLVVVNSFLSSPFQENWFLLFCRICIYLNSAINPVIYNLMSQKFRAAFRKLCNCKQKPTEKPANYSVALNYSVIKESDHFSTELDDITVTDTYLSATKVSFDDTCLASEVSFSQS
#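 Enhancer read-out: after compound pinning and an initial kinetic agonist-mode read, an EC20 of TRH (10 nM final) was injected and fluo-8 calcium signal (Ex 480/Em 530) followed at 1 s/cycle for 100 cycles in TRHR-expressing cells.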
# D1 antag – blocks dopamine activation of the human D1 receptor. HEK293 TREx D1 cells, calcium flux, dopamine EC80; hits give low values. 360,000 tested, 3.2% active. activity change, negative = inhibition, % at 10 µM. P21728; in the data active = activity change below about -30%; also: % is scaled to controls: 0 for no effect and ±100 for the full control effect
#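 Antagonism measured as reduced calcium response to an EC80 dopamine addition following 180 s compound pre-read; cells were inducible HEK293 Trex D1 plated overnight at 30 C, read kinetically at 1 cycle/sec.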
# TRHR agonist – TRH receptor (human) agonism. TRHR cells, calcium flux fluo-8, FDSS agonist mode. activation, % at 2 µM. 360,000 tested, 0.18% active; also: 0% is about no effect
#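 Read-out: compound-evoked intracellular calcium rise in TRHR cells, fluo-8 dye, kinetic FDSS fluorescence at 1 s/cycle following a 10-cycle baseline. Cells cultured overnight before dye loading (30 min–1.5 h, RT).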
# D1 PAM – human D1 dopamine receptor positive modulation. P21728. HEK293 TREx D1 cells, calcium flux, dopamine EC20 potentiation. potentiation, % at 10 µM. 360,000 tested, 0.036% active. AID 504651; in the data active = potentiation above about 30%; also: 0% is about no effect
# * = called active by the depositor; . = no result shown. Rule as the data show it, unless noted: active = activation above about 30%; inactive = the rest.
SMILES,D1 agonist,TRHR enhancer,D1 antag,TRHR agonist,D1 PAM
CCSc1nn(CC(=O)Nc2cccc(Cl)c2)c(N)c1S(=O)(=O)c1ccc(OC)cc1,6.0,9.5,3.2,0.6,1.2
CCOc1ccc(CN2CCC(C(=O)Nc3cccc(-c4ccn[nH]4)c3)CC2)cc1Cl,17.3,0.9,-53.3*,2.0,-8.9
CCn1c(C)nnc1SCC(=O)Nc1cccc(Cl)c1,-3.6,1.6,-43.3*,-0.1,0.3
Cc1ccc(C)c(S(=O)(=O)c2cn(C)c3cc(N4CCCCC4C)c(F)cc3c2=O)c1 (stereo unspecified),3.5,37.5*,11.0,0.1,1.8
COc1ccc(CNC(=O)CN(C)S(=O)(=O)c2ccc3[nH]c4c(c3c2)CCCC4)cc1,-0.5,46.6*,-3.8,0.5,0.2
CCCCNC(=O)CN1C(=O)CSc2ccc(S(=O)(=O)N3CCC(C)CC3)cc21,1.2,-2.9,27.2,0.0,3.8
Cn1c(=O)oc2cc(S(=O)(=O)NCc3ccc(Cl)cc3)ccc21,3.6,-8.5,-37.4*,-0.2,-4.6
COc1ccc(C2=NCCc3cc(OC)c(OC)cc32)cc1,2.6,3.3,-61.1*,0.1,-11.8
Oc1[nH]c2ccccc2c1N=Nc1ccccc1,10.7,3.7,57.7,2.4,5.0
Cc1cc(C)cc(OCC(=O)OCCN2C(=O)c3ccccc3C2=O)c1,3.1,39.3*,-6.7,-0.4,14.1
Cc1cc(-c2ccc(C)c(S(=O)(=O)NCCCN3CCN(c4ccccc4)CC3)c2)on1,9.6,-3.4,-77.3*,-0.4,-18.9
CC(=O)c1ccc(C(=O)N2CCc3c([nH]c4ccccc34)C2c2ccccn2)s1 (stereo unspecified),1.1,-2.0,-30.9*,-1.4,-1.6
CCc1ccc(N(CC(=O)NC2CC2)S(=O)(=O)c2ccc(C)cc2)cc1,0.6,-5.7,-42.7*,-0.2,-6.5
O=C(Cc1ccc(Cl)cc1)Nc1cccc(S(=O)(=O)Nc2ccccc2F)c1,7.2,0.4,-8.4,-0.2,-5.8
Cc1ccc(-c2nc(CS(=O)(=O)CC(=O)N3CCN(c4cccc(C)c4C)CC3)c(C)o2)cc1,-1.2,22.1,4.6,-0.2,-0.1
CCc1cccc(NC(=O)Cn2nc(-c3ccc(OC)cc3)ccc2=O)c1,2.7,-4.0,-2.4,-0.1,-0.5
CC1=C(C(=O)NCc2cccc(Cl)c2)C2(CCCCCC2)OC1=O,1.4,17.3,-31.1*,-1.0,-1.8
Cc1ccc(C(=O)NCCNS(=O)(=O)c2ccccc2)cn1,5.5,39.3*,16.4,0.0,-1.0
Cc1cc2c(s1)c1cnn(Cc3ccccc3)c(=O)c1n2C,0.5,0.0,-0.4,-1.1,8.4
Nc1nc(-c2ccc(-c3ccccc3)cc2)cs1,0.5,6.5,-46.7*,-1.4,-5.8
O=C(O)CCc1nn2c3ccccc3nc2n(CCN2CCCCC2)c1=O,6.6,-3.1,-30.6*,0.1,-4.8
CCC1=NN2C(=N)/C(=C/c3cc(C)n(Cc4ccccc4)c3C)C(=O)N=C2S1,65.7*,2.3,-51.3*,0.3,-10.9
Cc1ccc(NC(=O)c2c(-c3ccccc3Cl)noc2C)nc1,1.0,1.5,8.4,-0.8,-2.4
c1ccc(SCCCCNC2CCCC2)cc1,11.2,-4.9,-10.4,1.6,-8.2
Nc1ccc2nc3c(=O)n(CCc4ccccc4)c(=O)[nH]c3nc2c1,435.2*,58.0*,-10.1,164.0*,1.9
SMILES,D1 agonist,TRHR enhancer,D1 antag,TRHR agonist,D1 PAM
O=C(N/N=C/c1ccc(-c2ccc([N+](=O)[O-])cc2)o1)c1cccnc1,3.8,3.8,-42.4*,0.5,-4.2
CC(=O)OCC1O[C@@H](O[C@@H]2C[C@H]3C(C)(C)[C@H](OC(C)=O)CC[C@]3(C)[C@H]3CC[C@]45C[C@]4(CC[C@H]5[C@@H](C)C[C@@H](O)[C@H](O)C(C)(C)O)[C@@]32C)[C@H](O)[C@@H](O)[C@@H]1O (stereo partly specified),334.4*,10.4,14.2,-0.4,19.3
CCOCCCNC(=O)c1ccc2c(c1)NC(=O)C(CS(=O)(=O)Cc1ccc(F)cc1Cl)N2 (stereo unspecified),-1.1,7.2,0.2,0.7,0.5
CC(C)(CO)NCc1c(OCc2ccc(Cl)cc2)ccc2ccccc12,35.2*,-7.1,2.3,2.2,-17.6
CCOc1ccc(-c2nn(CC(=O)NC3CCCC3)c3c2cnc2ccc(C)cc23)cc1,1.4,-1.5,-8.3,0.3,-3.9
N#C/C(=N\Nc1ccccc1)C(N)=S,18.8,-3.8,-27.1,1.8,-7.0
COc1ccc(N2CCN(C3(c4ccccc4)C(=O)c4ccccc4C3=O)CC2)cc1,4.0,12.8,14.3,-0.2,-0.8
CC(=O)Nc1ccc(NC(=O)C(NS(=O)(=O)c2ccc(Br)s2)c2ccccc2)cc1 (stereo unspecified),0.1,-1.9,0.3,-0.2,5.2
CC1=Nc2cc(C(=O)NC3CCCC3)ccc2Sc2ccc(Cl)cc21,2.3,4.7,1.6,-1.1,-4.2
O=C(Nc1ccc(Br)cc1F)c1ccc2nc(CCc3ccccc3)oc2c1,2.6,-0.4,5.7,0.3,-1.8
Fc1cccc(CCN2CCN=C2Nc2ccccc2)c1,20.0,-2.3,-18.2,8.7,-4.5
CCOC(=O)c1c(C)oc2ncnc(N3CCN(c4ccccc4F)CC3)c12,2.5,-1.7,13.1,-0.7,-4.4
O=S(=O)(c1ccc2ccccc2c1)N1CCC(c2nc(-c3ccncc3)no2)CC1,2.4,-4.5,-34.7*,0.6,-0.5
Cc1ccc(NC(=O)C(Cc2ccccc2)NS(=O)(=O)c2cccs2)cc1Cl (stereo unspecified),6.0,5.9,-41.5*,1.8,0.5
Cc1cc(N2CCN(S(=O)(=O)c3ccc(Br)cc3)CC2)n2ncnc2n1,1.7,-3.3,-18.2,-0.1,-1.8
Cc1cc(C)cc(OCC(=O)OCC(=O)c2cc(C)n(C3CC3)c2C)c1,4.9,11.7,-30.1*,-0.4,-7.0
C/C(=N\NC(=S)NCc1ccccc1)c1ccc2c(c1)OCCO2,8.5,-1.0,-31.4*,-0.9,-5.5
COc1ccc(NC(=O)C(CC(=O)O)C(C)c2ccccc2)cc1 (stereo unspecified),6.9,-2.4,-39.3*,0.0,4.6
COc1cccc(CNC(=O)CSC2=Nc3ccccc3C3=NC(C(C)C)C(=O)N23)c1 (stereo unspecified),-0.1,11.2,-4.3,-0.5,0.6
Cn1c(=O)c2c(ncn2CC(O)CNc2ccc(Br)cc2)n(C)c1=O (stereo unspecified),5.3,-3.2,-31.8*,-0.1,-3.0
COC(=O)Cn1c(O)c(N=NC(=O)c2ccc3c(c2)OCO3)c2ccccc21,0.4,-3.1,-34.9*,1.2,2.5
COC(=O)c1sc(-c2ccc(Cl)cc2)cc1NC(=O)CSCC(=O)O,3.4,-1.9,1.8,-0.1,0.3
